Compound activity from PubChem.
G9a block = inhibitors of human histone lysine methyltransferase G9a | Q96KQ7 | G9a H3K9 monomethylation, AlphaScreen, 2 h | Potency, µM (titrated, usually from 102 µM), for inactives: at the highest dose activity, negative = inhibition, most hits filed as inhibitors | 8.8% of 350,000 active | AID 504332; further: on the % scale 0 is the no-effect control and ±100 the full control effect; nearly all actives have a fitted effect of over 75% in size
Target sequence (Q96KQ7 913-1193 limits assumed): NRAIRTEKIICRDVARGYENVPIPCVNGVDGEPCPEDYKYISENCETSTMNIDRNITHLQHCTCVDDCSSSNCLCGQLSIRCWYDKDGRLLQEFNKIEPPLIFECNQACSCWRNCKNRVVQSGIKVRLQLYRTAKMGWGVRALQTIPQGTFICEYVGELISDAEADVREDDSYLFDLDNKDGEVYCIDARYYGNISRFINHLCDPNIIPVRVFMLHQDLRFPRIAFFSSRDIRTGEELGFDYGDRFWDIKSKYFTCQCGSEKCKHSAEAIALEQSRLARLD
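G9a (20 nM) was preincubated 15 min with compound, then reacted 2 h at room temperature with 500 nM biotin-H3K9 peptide and 20 µM SAM. Monomethyl-H3K9 detected by AlphaScreen using anti-H3K9me1 antibody.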
BAZ2B block = BAZ2B (human) inhibition. Q9UIF8. AlphaScreen BAZ2B-H3K14Ac peptide displacement. Potency, µM (series often up to 114 µM), inactives show at the top dose activity change, negative = inhibition, actives largely listed as inhibitors. 4.4% of 360,000 active; further: on the % scale 0 is the no-effect control and ±100 the full control effect; nearly all actives have a fitted effect of over 60% in size
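BAZ2B 50 nM plus b-H3(5-23)K14Ac 50 nM, PBS pH 7.4/0.01% Tween-20, 30 min RT; compound added (max 110 uM), 30 min RT; streptavidin donor/Ni-chelate acceptor beads 10 ug/mL final, 20 min dark; AlphaScreen read.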
PLK1 PBD inh = PLK1 (human) polo-box domain binding inhibition. P53350. Plk1 PBD binding of FITC phosphopeptide, fluorescence polarization. Potency, µM, without a hit: max response, negative = inhibition, actives largely listed as inhibitors. 2.8% of 360,000 active; further: series mostly up to about 57 µM; on the % scale 0 is the no-effect control and ±100 the full control effect; nearly all actives have a fitted effect of over 65% in size
HP1b chromo inh = blocks HP1-beta chromodomain binding to methylated histone tails; AlphaScreen HP1-beta / biotin-H3K9me3 peptide binding; AID 540317; Potency, µM (doses to about 114 µM), for inactives: at the top dose activity change, negative = inhibition, hits mostly inhibitors; 0.56% of 390,000 active; P83916; further: nearly all actives have a fitted effect of over 70% in size
Target sequence (P83916 whole entry, looked up): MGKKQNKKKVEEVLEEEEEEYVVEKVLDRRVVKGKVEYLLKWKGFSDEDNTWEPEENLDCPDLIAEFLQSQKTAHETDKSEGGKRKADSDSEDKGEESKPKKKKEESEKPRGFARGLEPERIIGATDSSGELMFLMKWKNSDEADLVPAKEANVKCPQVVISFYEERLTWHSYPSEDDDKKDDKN
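HP1-beta protein (50 nM final) preincubated 30 min at room temperature with biotinylated H3(1-18)K9me3 peptide (50 nM) in PBS pH 7.4, 0.01% Tween-20, then compound added for 30 min. AlphaScreen streptavidin donor/nickel chelate acceptor beads (10 ug/mL final), 30 min dark, luminescence read.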
JMJD2A Tudor = JMJD2A Tudor domain (human) inhibition | Potency, µM (series often up to 114 µM), without a hit: at the highest dose activity change, negative = inhibition, most hits filed as inhibitors | 4.4% of 390,000 active | AID 504339 | AlphaScreen JMJD2A-Tudor / H3K4me3 peptide binding | O75164; further: on the % scale 0 is the no-effect control and ±100 the full control effect; nearly all actives have a fitted effect of over 50% in size
12-LOX inh = ALOX12 (human) lipoxygenase inhibition; AID 1671190; P18054; purified 12hLO, xylenol orange hydroperoxide absorbance; 1.1% of 580,000 active; Potency, µM (titrated, usually from 108 µM), without a hit: top-dose activity change, negative = inhibition, usual class: inhibitors; further: on the % scale 0 is the no-effect control and ±100 the full control effect
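Purified human 12hLO at 150 nM in 25 mM Hepes, 0.01% Triton X-100, pH 7.0, preincubated 15 min at room temperature with compound. Reaction started with 40 uM arachidonic acid, 30 min at room temperature. Hydroperoxide measured by Fe-xylenol orange, 573/405 nm absorbance ratio.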
* hit, by the source's call; ? = inconclusive; nt = no result given; [ ] = another dose, or the depositor's remark. Most compounds without a hit are left out; they make up all but 9% or so of the library. The call rests on the fitted dose curve; in most records, active means well fitted curve in the direction sought with a large enough effect; inconclusive means small, poorly fitted or top-dose-only effect, or another doubt; inactive means no such curve, though single readings can be large; an effect the other way counts as inactive or inconclusive. Potency means the concentration at half of the fitted maximal effect.

SMILES | G9a block | BAZ2B block | PLK1 PBD inh | HP1b chromo inh | JMJD2A Tudor | 12-LOX inh
CCOc1ccccc1Nc1nnc(SCC(=O)Nc2cccc(S(=O)(=O)NC3=NCCCCC3)c2)s1 | 39.8µM* | -8.8% | -2.6% | 22.0% | -7.5% | -13.4%
Cc1ccc(CN2CCN(c3ccccc3)CC2)o1 | 22.4µM* | 50.1µM* | 0.1% | ? | 20µM* | -71.0%
COc1ccc(Nc2nc(NCC3CCCO3)c3ccccc3n2)c(OC)c1 (configuration not stated) | 44.7µM* | ? | -11.6% | -5.1% | ? | ?
C=CCOC(=O)C1=C(C)NC(SCC(=O)NC(=O)OCC)=C(C#N)C1c1cccnc1 (configuration not stated) | 50.1µM* | -6.2% | -1.5% | 44.7% | -4.9% | 7.0%
CCSc1nnc(-c2cccc(S(=O)(=O)N(C)C)c2)n1-c1cc(OC)ccc1OC | ? | 13.4% | -2.3% | 28.6% | -12.7% | -8.7%
Cc1ccc(Nc2c(C(C)C)c(C)c(C#N)c3nc4ccccc4n23)cc1 | 40.9%[59 µM] | 9.2% | nt | 93.3% | 26.3% | -11.3%
COCCn1nnnc1C(C(C)C)N1CCN(C(=O)c2ccco2)CC1 (configuration not stated) | -2.7%[12.7 µM] | -0.8% | 3.3% | 0.5% | 44.7µM* | ?
O=C(OCCCN1C(=O)c2ccccc2C1=O)c1ccco1 | 9.5%[12.7 µM] | 3.5% | 26.7µM* | 1.1% | -28.1%[11.4 µM] | 21.3%
CCOc1cc(/C=N/NC(=O)c2cc(C)n(-c3ccc(F)cc3)c2C)ccc1O | nt | ? | -3.1% | -0.7% | -34.0% | 0.0%
Cc1ccc(-c2cccc(NC(=O)C3C(C(=O)O)[C@@H]4C=C[C@H]3C4)c2)o1 (some centres not stated) | 15.8µM* | ? | -3.9% | 5.9% | -25.2% | ?
CCOC(=O)c1cc2c(=O)n3ccccc3nc2n(CC2CCCO2)c1=NC(=O)c1cc(C)cc(C)c1 (configuration not stated) | 4.7%[59 µM] | 6.9% | nt | 20.5% | -8.5% | 1.0%
Nc1nc(NC(=O)CCC(=O)O)nn1-c1ccccc1 | nt | 50.1µM* | 1.9% | 18.5% | 22.4µM* | -0.6%
O=C(O)CSc1nnc(-c2ccccc2)c(-c2ccccc2)n1 | nt | -4.8% | 9.47µM* | 2.6% | -16.2%[11.4 µM] | 6.2%
COc1cccc(-c2nc(CS(=O)(=O)CC(=O)NCCCN3C(C)CCCC3C)c(C)o2)c1 (configuration not stated) | -6.0% | -13.2% | -2.7% | 36.2% | -16.0% | -3.0%
O=C(NC(=S)Nc1ccc(CN2CCOCC2)cc1)c1ccc(-c2ccc(Br)cc2)o1 | nt | -4.7% | -14.2% | 17.5% | -22.4% | nt
S=C(NCCCCc1ccccc1)NCc1ccccc1 | 55.0% | -21.6% | -0.1% | 45.7% | -10.3% | 342.7%
Cc1ccc(NC(=O)CN(C)S(=O)(=O)c2ccc3c(c2)n(C)c(=O)c(=O)n3C)c(C)c1 | 2.9% | -18.4% | 21.2µM* | 6.9% | ? | -9.2%
CN1CCN(c2nc3ccccc3nc2NS(=O)(=O)c2cc(Cl)ccc2Cl)CC1 | nt | nt | nt | nt | nt | 4.6%
O=C(c1cccc(Cl)c1)n1nc(-c2cccnc2)nc1NCc1ccccc1 | 1.0%[59 µM] | 15.2% | nt | 80.9% | 2.1% | -13.0%
COc1ccccc1/C=C/c1nc(S(=O)(=O)c2ccccc2)c(N2CCC(C(N)=O)CC2)o1 | 1.9%[59 µM] | -37.3% | ? | 14.6% | 9.7% | 14.5%
C=CCN(CC=C)S(=O)(=O)c1ccc(NC(=S)NC(=O)c2ccc(-c3ccccc3)cc2)cc1 | -29.8%[2.33 µM] | -26.5% | -12.5% | -8.3% | -29.9% | 3.16µM*
COc1cccc(C2CN(c3ccc(F)cc3F)N=C2c2cccs2)c1OC (configuration not stated) | 215.5%[59 µM] | 126.4% | 2.9% | 285.8% | 172.9% | ?
Cc1ccc(-c2nc(SCC(=O)NCC3CCCO3)c3c(=O)n(C)c(=O)n(C)c3n2)cc1 (configuration not stated) | 8.4%[59 µM] | 6.6% | nt | 33.0%[57 µM] | 3.2% | -14.1%
CCn1c(/C=C/N(C(C)=O)c2ccccc2)[n+](CC)c2ccc(Cl)cc21 | 79.4µM* | ? | 0.8% | 9.9% | -10.1% | ?
